# Compounds with a hit are over-represented: about 14% of the library has one in this group of screens.
# Cycloheximide cs = Cycloheximide Counterscreen for Small Molecule Inhibitors of Shiga Toxin; cell reporter, cycloheximide protein synthesis inhibition counterscreen; max response, %; actives 12% (n = 300,000); AID 2314, 2010; in the data active means max response mostly above about 13%, no sharp cut-off; inactive means mostly below about 14%; further: read at 38.3 µM for the half of the compounds with a filed dose; 0% is about no effect
# Shiga toxin inh = A qHTS for Small Molecule Inhibitors of Shiga Toxin. actives 9.2% (n = 290,000). Vero cells, Shiga toxin protein synthesis inhibition reporter. inhibition, % at 38.7 µM; in the data active means inhibition mostly above about 28%, no sharp cut-off; inactive means mostly below about 43%; further: 0% is about no effect
# Giardia FBPA inh = qHTS Assay for Inhibitors of Fructose-1,6-bisphosphate Aldolase from Giardia Lamblia; A8B2U2; purified Giardia FBPA; Potency, µM (top dose mostly 59.6 µM), for inactives: at the top dose activity, negative = inhibition, usual class: inhibitors; actives 0.71% (n = 290,000); AID 2451, 2010; further: potency means the concentration at half of the fitted maximal effect; on the % scale 0 is the no-effect control and ±100 the full control effect; nearly all actives have a fitted effect of over 55% in size
# Target sequence (A8B2U2 whole entry, looked up): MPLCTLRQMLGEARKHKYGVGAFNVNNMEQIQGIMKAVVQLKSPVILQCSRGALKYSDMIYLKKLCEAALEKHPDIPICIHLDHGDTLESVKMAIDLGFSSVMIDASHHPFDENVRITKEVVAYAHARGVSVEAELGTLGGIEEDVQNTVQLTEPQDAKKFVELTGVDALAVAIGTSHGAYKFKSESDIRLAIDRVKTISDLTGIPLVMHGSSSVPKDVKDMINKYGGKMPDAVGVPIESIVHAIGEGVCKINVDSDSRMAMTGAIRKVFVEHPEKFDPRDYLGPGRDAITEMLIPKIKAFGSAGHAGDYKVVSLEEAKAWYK
#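 Giardia FBPA (40 nM reagent) was preincubated 10 min at RT with compound (up to 57.5 uM final), then substrate plus GAPDH/TPI/NAD/arsenate coupling system with diaphorase/resazurin was added; resorufin fluorescence (525/598 nm) was read after 20 min.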
# LmPK inh = qHTS Assay for Inhibitors of Leishmania Mexicana Pyruvate Kinase (LmPK) | purified LmPK, Kinase-Glo ATP luminescence, 1 h | Potency, µM (top dose mostly 57.5 µM), for the others: at the highest dose activity change, negative = inhibition, actives largely listed as inhibitors | actives 0.37% (n = 290,000); further: potency means the concentration at half of the fitted maximal effect; on the % scale 0 is the no-effect control and ±100 the full control effect
#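 qHTS format; LmPK 0.1 nM; substrates PEP 0.5 mM and ADP 0.1 mM. One-hour room-temperature incubation, then coupled luciferase luminescence; 0.5 nM enzyme wells mark activation.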
# NS1 inh = qHTS Assay for Inhibitors of Influenza NS1 Protein Function; Potency, µM (top dose mostly 46.1 µM), inactives show at the top dose activity, positive = more growth; actives 0.4% (n = 270,000); AID 2326, 2010; calls by dose curve; further: potency means the concentration at half of the fitted maximal effect; actives are rising curves; nearly all actives have a fitted effect of over 50% in size
#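 Growth recovery, yeast-based: influenza A NS1 expressed in S. cerevisiae causes slow growth, and suppressors are detected by OD600. The parent strain without NS1 is used as positive control.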
# * = called active by the depositor; ? = inconclusive; / = no result given; [ ] = another dose, or the depositor's remark. Unless noted, the call rests on the fitted dose curve; in most records, active means well fitted curve in the direction sought with a large enough effect; inconclusive means small, poorly fitted or top-dose-only effect, or another doubt; inactive means no such curve, though single readings can be large; an effect the other way counts as inactive or inconclusive.
SMILES,Cycloheximide cs,Shiga toxin inh,Giardia FBPA inh,LmPK inh,NS1 inh
COc1ccc2nc3sc(C(=O)NCCCN4CCc5ccccc5C4)cc3cc2c1,28*,38,-25%,0%,2%
CCS(=O)(=O)N1Cc2ccccc2CC1C(=O)Nc1cccc(C)c1 (stereo unspecified),37*,120*,-1%,2%,/
O=C1c2ccccc2-c2nnc(-c3ccc(O)cc3)cc21,20*,26,-14%,8.9µM*,1%
N#CC1=C(SCC(=O)c2ccccc2)NC2=C(C(=O)CCC2)C1c1ccco1 (stereo unspecified),66*,72*,-13%,3%,20%
CCCC(C(=O)NCCC(C)C)N(Cc1ccccc1Cl)C(=O)c1snc(C(N)=O)c1N (stereo unspecified),0,-2,9%,8%,9%
COc1ccc(/C=N/NC(=O)Cn2nnc3ccccc32)cc1OC,22*,32*,2%,6%,5%
CC(=O)Nc1cccc(NC(=O)CCCC2CCCCC2)c1,-1,-22,/,-7%,-9%
O=C(COc1ccc(Cl)cc1Cl)c1ccc[nH]1,31*,57*,-3%,-6%,-5%
CCc1ccc(OCCCOc2ccc(C=O)cc2)cc1,19*,78,1%,-18%,-80%
CCCn1c(/N=C/c2c[nH]c3ccccc23)nc2ccccc21,42*,12,-2%,0%,-13%
CC(=O)c1sc(NC(=O)c2cc3c(C)nn(-c4ccccc4)c3s2)nc1C,-2,19,7%,-2%,3%
CCCCCCCCCCCCCc1ccco1,/,/,-3%,/,/
CN(C(=S)Nc1ccc(Oc2ccccc2)cc1)c1ccc(O)cc1,15,17,1.4µM*,2%,19%
Cc1nnc(SCc2ccccc2)n(N)c1=O,4,-8,3%,-4%,4%
CCn1cc(S(=O)(=O)Nc2cc(C)ccc2F)cn1,10,-30,/,-9%,6%
O=C(N/N=C/c1cccc(F)c1)NC1CCCCC1,19*,20,2%,6%,-10%
Cc1ccccc1N=Nc1c(C)[nH]n(C(N)=S)c1=O,20*,67*,15%,2%,-16%
CC(C)(C)C(=O)Cn1ncc(NC2CC2)c(Br)c1=O,13*,14,-4%,0%,14%
CC(C)C[C@@H](CC(=O)N[C@@H](CCC(=O)O)CC(=O)O)NC(=O)[C@@H]1CNCC[C@H]1NC(=O)C[C@@H](NC(=O)C[C@H](CO)NC(=O)[C@@H]1CNCC[C@H]1N)C(C)C,/,/,-26%,/,/
c1csc(-c2ccc(N3CCOCC3)nn2)c1,25*,27,0%,?,7%
O=C(/C=C/c1ccco1)NCc1ccc2c(c1)OCO2,16,11,-3%,-3%,2%
CCC1=C2CC[C@H]3C(=O)N(C)C(=O)[C@H]3[C@H]2[C@@]2(C)C(=NCC(=O)OC)OC(=O)N2C1=O,/,/,9%,/,/
COc1ccc2cc3c(N)c(C(=O)NCc4ccco4)sc3nc2c1,11,42*,-1%,4%,?
O=C(/C=C/c1ccccc1Cl)NCCc1ccccc1,50*,77*,5%,2%,-30%
C[C@H]1C2=C3C(CC[C@H]4C(OCc5ccc(F)cc5C(F)(F)F)OC[C@](C)([C@@H]34)N(C(=O)OC(C)(C)C)C2)C(CO)C1CO (stereo partly specified),/,/,-7%,/,/
SMILES,Cycloheximide cs,Shiga toxin inh,Giardia FBPA inh,LmPK inh,NS1 inh
COCCOC(=O)c1[nH]c2c(c1C)C(=O)C(C(=O)OC)C(C)C2 (stereo unspecified),34*,74*,?,3%,?
COc1ccnc(CSC(N)=Nc2cccc(C(F)(F)F)c2)c1,25*,42,?,-1%,-45%
CCOC(=O)C1CCN(c2ccc(Cl)nn2)CC1,11,21,6%,0%[11.5 µM],/
CC(=O)c1c(C)[nH]c(C(=O)N2c3ccccc3CC2C)c1C (stereo unspecified),-5,-10,1%,-2%,-12%
O=C(Nc1ccc2oc(=O)ccc2c1)c1cc2ccccc2o1,35*,54*,-2%,2%,25%
CN(C)C(CNC(=O)c1ccc(C2SCCS2)cc1)c1ccccc1 (stereo unspecified),35*,55*,4%,0%,18%
CCN(C(=O)/C=C/c1ccccc1)C1CCCCC1,6.9*,36,1%,-4%,1%
O=C(Oc1cccc(-n2cnnn2)c1)c1ccco1,-1,6,8%,1%,-3%
Cc1ccc(C)c(NC(=O)CSc2cccc3cccnc23)c1,-1,-8,-7%,-6%,-24%
CCS(=O)(=O)N1Cc2ccccc2CC1C(=O)NCCc1ccccc1 (stereo unspecified),19*,22,2%,0%,1%
Fc1c(F)c(F)c(N/N=C/c2c[nH]c3ccccc23)c(F)c1F,16*,23,-5%,-1%,23%
Cc1ccc(OCc2ccc(C(=O)O)o2)cc1C,71*,69*,6%,-6%,0%
COc1ccc(/C=N/NC(=O)c2nn(C)cc2Br)cc1CSCc1ccco1,31*,38*,/,-2%,0%
Cc1ccc(-n2nc3c(=O)n(CCCC(=O)NCc4ccco4)nc(C)c3c2C)cc1,6,1,5%,2%,-12%
Cc1ccc(COc2ccc3c(c2)OCO3)cc1,31*,97*,2%,-11%,-10%
COc1ccc(OCC(=O)Nc2ccc3c(c2)nc(CCn2ccccc2=O)n3C)cc1,5,14,/,-10%,-7%
O=C(NC1CCc2ccccc21)c1cc(COc2c(F)cccc2F)on1 (stereo unspecified),21*,37,-5%,4%,0%
O=C(OCC#CCSc1nnc(-c2ccc(Br)cc2)o1)c1ccco1,19*,47*,-8%,-4%,-3%
O=C(COC(=O)c1cncc(Br)c1)NC1CC1,16*,-14,4%,0%,0%
COCCn1c(=O)c(-c2ccc(OC)cc2)nc2cnc(N3CCOCC3)nc21,/,/,5%,/,/
COc1ccc(CNc2ncnc3ccc(-c4cccc(C#N)c4)cc23)c(OC)c1,/,/,-3%,/,/
COC(=O)C1=C(C)NC(C)=C(C(=O)OC)C1c1ccc2ccccc2n1,-2,-11,18%,4%,8%
Brc1cccc(CNc2nc3ccccc3n2CCN2CCCCC2)c1,-1,-3,-1%,2%,-1%
O=C(O)CCn1nnc(-c2ccccc2)n1,-3,-16,6%,1%,/
O=C(Nc1nnc(CSCc2ccc(Cl)cc2)s1)c1cccc([N+](=O)[O-])c1,-2,-9,-27%,-1%,4%
CCOC(=O)CNS(=O)(=O)c1ccc(F)cc1Br,-5,2,5%,/,/
CCNC(=O)COc1ccc(OCc2ccccc2)cc1,32*,102*,1%,-10%,-1%
COc1cccc(CNc2ccc3c(c2)ncn3C)c1OC,19*,23,-6%,-6%,8%
O=C(COC(=O)c1cccc(Br)c1)NCCNC(=O)COC(=O)c1cccc(Br)c1,-3,-15,/,-4%,-5%

# Bioassay records from PubChem.
